Shown are actives, neighbours in structure and some others; about 19% of the full set was active somewhere.
HT1080 IDH1KD tx: kills HT-1080 cells with IDH1 knockdown; HT-1080 IDH1 knockdown viability, ATP luminescence, 48 h; Potency, µM (highest dose often 46.1 µM), without a hit: top-dose activity, negative = toxicity, usual class: cytotoxic; hit rate 2% among 360,000; AID 686971;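 further: potency means the concentration at half of the fitted maximal effect; 0% = DMSO wells and -100% = cell-free medium wells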
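HT-1080-IDH1KD cells (IDH1 knocked down), 750/well in RPMI with 5% FBS, treated with compound 48 h at 37 degrees C. Viability by CellTiter-Glo luminescence, normalised to DMSO and no-cell wells; concentration-response curves classed.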
IL-1B inflam inh: inhibitors of inflammasome signaling (IL-1 beta secretion). hit rate 4.7% among 360,000. activity change, % at 57.5 µM. AID 743279. THP-1 LPS/ATP IL-1B secretion, AlphaLISA, 16 h; hits give low values; in the data active means activity change below about -50%; inconclusive means mostly about -30% to -49%
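Secreted IL-1B measured by AlphaLISA bead assay after 16 h compound exposure of THP-1 cells; compounds (final up to 57.5 uM) added 1 h before LPS (250 ng/mL) and ATP (1.25 mM) stimulation; lower signal means less secretion.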
DT40 TDP1 CPT: DT40-hTDP1 cell growth loss with CPT; chicken DT40 Tdp1-/-;hTDP1 cells + 20 nM CPT, ATP luminescence, 48 h; Potency, µM (titrated, usually from 46.2 µM), inactives show at the highest dose activity change, negative = growth inhibition, actives largely listed as inhibitors; hit rate 12% among 420,000; further: potency means the concentration at half of the fitted maximal effect; nearly all actives have a fitted effect of over 55% in size
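Chicken DT40 Tdp1-/- cells stably complemented with human TDP1 were seeded at 400 cells/well in medium containing 20 nM camptothecin, exposed to pin-transferred compounds, and grown at 37 °C for at least 48 hr. Viability was read as ATP luminescence.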
ELG1 DNA repair: ELG1-dependent DNA repair inhibition | Potency, µM (highest dose often 46.1 µM), without a hit: at the highest dose activity change, negative = inhibition, usual class: inhibitors | HEK293T ELG1-luciferase reporter, luminescence, 16 h; DNA damage induced by 5-fluorouridine | hit rate 2.3% among 330,000; further: potency means the concentration at half of the fitted maximal effect; nearly all actives have a fitted effect of over 55% in size
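DMSO vehicle served as the neutral condition. Each well held 2,000 cells given 5-fluorouridine plus compound; after 16 hr at 37 °C/5% CO2, ONE-Glo was added and luciferase measured 30 min later.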
TDP1 cell noCPT: qHTS for Inhibitors of human tyrosyl-DNA phosphodiesterase 1 (TDP1): qHTS in cells in absence of CPT. hit rate 15% among 420,000. DT40 Tdp1-/- hTDP1 cells, no CPT, ATP luminescence, 48 h. AID 686978, 2013. Potency, µM (series often up to 46.2 µM), inactives show top-dose activity change, negative = growth inhibition, most hits filed as inhibitors; further: potency means the concentration at half of the fitted maximal effect; nearly all actives have a fitted effect of over 55% in size
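Stably hTDP1-transfected Tdp1-null chicken DT40 cells were treated with library compounds minus camptothecin and grown for at least 48 hr at 37 °C, after which cellular ATP was quantified by luminescence.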
HT1080NT lethal: kills 2HG-producing HT-1080-NT fibrosarcoma cells; hit rate 1.6% among 360,000; HT-1080-NT fibrosarcoma viability, CellTiter-Glo ATP luminescence, 48 h; Potency, µM (highest dose often 46.1 µM), for inactives: at the top dose activity, negative = less viability, actives largely listed as cytotoxic;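 further: NT is the 2HG producing partner of a matched IDH1 knockdown line; potency means the concentration at half of the fitted maximal effect; 0% = DMSO-treated cells and -100% = media-only wells without cells; nearly all actives have a fitted effect of over 55% in size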
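Luminescent CellTiter-Glo readout after 48 hours of compound exposure at 37 degrees C defined viability of HT-1080-NT cells. Activity was normalized to DMSO wells and cell-free media wells; concentration-response curves were fitted and assigned curve classes.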
An asterisk follows results filed as active; ? = inconclusive; . = no result given; [ ] = dose if it differs, or a comment. Unless noted, the call rests on the fitted dose curve; in most records, active means well fitted curve in the direction sought with a large enough effect; inconclusive means small, poorly fitted or top-dose-only effect, or another doubt; inactive means no such curve, though single readings can be large; an effect the other way counts as inactive or inconclusive. Unless noted, on the % scale 0 is the no-effect control and ±100 the full control effect.

SMILES | HT1080 IDH1KD tx | IL-1B inflam inh | DT40 TDP1 CPT | ELG1 DNA repair | TDP1 cell noCPT | HT1080NT lethal
COc1ccc(OC)c(S(=O)(=O)N2CCN(C(=O)CCc3ccccc3)CC2)c1 | -2% | -2 | -3% | . | -15% | -5%
O=C(NCC1CCN(Cc2cccc(Cl)c2)CC1)Nc1ccc(F)c(Cl)c1 | . | . | -85% | . | ? | .
CC(C)(C)c1ccc(S(=O)(=O)/C=C\C#N)cc1 | . | . | 0.47µM* | . | 0.53µM* | .
COc1ccc(C(=O)c2ccc(Cl)cc2)cc1 | 6% | 0 | -12% | ? | ? | ?
Cc1[nH][nH]c(=O)c1C(c1ccc(-c2ccc(Cl)c(C(=O)O)c2)o1)c1c(C)[nH][nH]c1=O | 14% | 1 | -12% | ? | -9% | 8%
COc1ccc(-c2nn(C)c3sc(C(=O)NCc4ccco4)cc23)cc1OC | 21% | -5 | ? | -12% | 21µM* | ?
CN(CCC#N)S(=O)(=O)c1cc2c3c(c1)CCN3C(=O)CC2 | 4% | 11 | -3% | 15% | -13% | 8%
S=C1SCN(CCc2ccccc2)CN1CCc1ccccc1 | -17% | -1 | ? | . | 18µM* | -6%
CCOc1ccc(-c2c(=O)n(OCc3nc4ccccc4[nH]3)c3ccccc3[n+]2[O-])cc1 | -2% | . | ? | ? | 23µM* | 2%
CCOc1ccc(C(=O)Nc2ccc(C(=O)OCc3cc(=O)n4c(C)csc4n3)cc2)cc1 | . | . | ? | . | 16µM* | .
C[N+]1(CC(=O)c2c3ccccc3cc3ccccc23)CCOCC1 | . | . | 16µM* | . | 10µM* | .
Cc1ncoc1C(=O)Nc1ccc(Oc2ccccc2)cc1 | -27% | 21 | -21% | ? | -8% | -7%
C=CCn1c(=O)c2ccccc2n2c(SC(C)C(N)=O)nnc12 (centres undefined) | 9% | 15 | 24% | 8% | 1% | 12%
Cc1ccc(S(=O)(=O)Cc2ccc(C(=O)N3CCN(c4cccc(Cl)c4)CC3)o2)cc1 | . | . | 0.65µM* | . | 0.65µM* | .
C[C@H](NC(=O)c1ccccc1)C(=O)Nc1nc(-c2ccccn2)cs1 | -15% | 94 | 26µM* | 7.3µM* | ? | -3%
Nc1ccccc1SC1CC(=O)N(c2ccccc2Cl)C1=O (centres undefined) | -1% | -3 | -4% | -1% | -26% | -3%
CC(C)(CO)[C@@H](O)C(=O)NCCCO | . | . | -17% | . | 5% | .
CCCCCCCCN1C(=O)[C@H](CC(=O)N2CCN(C(=O)C3CC3)CC2)C[C@@]2(C(=O)OC)CC(C)(C)CC=C12 | ? | -60* | 15µM* | . | 15µM* | ?
Cc1c(Cl)cccc1NC(=O)c1cnc2sc(N3CCOCC3)nn2c1=O | . | . | -27% | . | ? | .
C[C@H](CO)N1C[C@H](C)[C@@H](CN(C)S(=O)(=O)c2cn(C)cn2)Oc2ccc(NC(=O)Cc3ccccc3)cc2C1=O | 13% | 27 | -6% | 0% | -12% | 11%
Cc1ccc(S(=O)(=O)N2CCN(C(=O)COC(=O)C3CCC3)CC2)c(C)c1 | 2% | 10 | -9% | 19% | -8% | 6%
COc1ccc(NC(=O)CSc2nnnn2C)cc1S(=O)(=O)N1CCCCC1 | -1% | 0 | 5% | 8% | ? | -5%
CCN(CC1COc2ccccc2O1)C(=S)Nc1ccccc1 (centres undefined) | 0% | -2 | ? | -5% | 2.8µM* | 1%
CCn1c(SCC(=O)c2ccccc2)nnc1-c1cc2cc(Br)ccc2o1 | 0%[9.24 µM] | -3 | ? | 6% | 9.2µM* | 14%
COc1ccc(CCNC(=O)c2cc3c(=O)n(C)c4ccccc4c3n2C)c(OC)c1 | 0% | 18 | -22% | ? | ? | ?
O=C(c1ccncc1)N1CCC2(CCN(Cc3ccncc3)CC2)CC1 | . | . | -4% | . | -10% | .
